Sampled rows, rich in hits. Any-hit rate of the full collection: about 3.2%.
Mtb UGM inh: Mtb UDP-galactopyranose mutase inhibition; P9WIQ1; purified UGM, fluorescence polarization probe displacement; inhibition, % at 10 µM; hit rate 0.06% among 320,000; AID 504406; in the data active = inhibition above about 10%, passing the limit was not always enough; inconclusive = no clear call, values can overlap the other calls
Rv3671c protease: inhibitors of M. tuberculosis serine protease Rv3671c; inhibition, % at 5.96 µM; P9WHR9; AID 2606; hit rate 0.048% among 320,000; in the data active = inhibition above about 38%;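 note: extracellular domain of Rv3671c used as enzyme; 0% = enzyme with DMSO and 100% = no enzyme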
SSB-PriA inh: blocks PriA binding to SSB C-terminal tail. AlphaScreen SSBct-PriA binding, biotinylated peptide. inhibition, % at 33 µM. hit rate 0.6% among 430,000. AID 1272365; in the data active = inhibition mostly above about 37%, no sharp cut-off; inactive = mostly below about 20%;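 note: plate controls were negative control peptide for no effect and reference peptide for full effect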
Mtb bLac sens: beta-lactam sensitization of Mtb H37Rv; inhibition, % at 25 µM; hit rate 0.27% among 330,000; M. tuberculosis H37Rv growth with meropenem, percent inhibition; call rule not given here;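 note: growth measured after seven days incubation then overnight dye step; 0% = bacteria only wells and 100% = bacteria with antibiotic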
FBA Mtb inh: inhibitors of M. tuberculosis fructose-bisphosphate aldolase | purified M. tuberculosis FBA, fluorescence read-out | hit rate 2.3% among 360,000 | P9WQA3 | AID 588726 | inhibition, % at 1 µM;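 note: 0% = vehicle and 100% = reference inhibitor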
Target sequence (P9WQA3 whole entry, looked up): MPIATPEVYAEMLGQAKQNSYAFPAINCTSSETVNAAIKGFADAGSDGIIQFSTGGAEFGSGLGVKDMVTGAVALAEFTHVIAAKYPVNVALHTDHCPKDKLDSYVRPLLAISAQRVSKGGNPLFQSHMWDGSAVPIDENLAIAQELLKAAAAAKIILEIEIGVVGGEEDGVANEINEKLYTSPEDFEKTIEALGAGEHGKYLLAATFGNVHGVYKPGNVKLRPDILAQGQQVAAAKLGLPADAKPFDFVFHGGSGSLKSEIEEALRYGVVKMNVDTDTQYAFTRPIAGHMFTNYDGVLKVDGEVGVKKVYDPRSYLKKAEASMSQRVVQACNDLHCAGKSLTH
GDH-TPI counter-1: counter-screen for M. tuberculosis FBA inhibitors: GDH-TPI coupled enzymes. GDH-TPI coupled enzyme counterscreen, NADH absorbance. inhibition, % at 4.8 µM. hit rate 1.2% among 360,000. AID 588335; in the data active = inhibition above about 30%;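 note: 0% = DMSO wells and 100% = wells lacking the enzyme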
Mtb FBA inh conf: Mtb FBA inhibition, confirmed; hit rate 78% among 5,600; purified M. tuberculosis FBA, fluorescence read-out; AID 651616; inhibition, % at 1 µM; shares compounds with FBA Mtb inh;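 note: 0% = vehicle wells and 100% = reference inhibitor wells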
GDH-TPI counter-2: counter-screen for M. tuberculosis FBA inhibitors: GDH-TPI coupled enzyme inhibition; shares compounds with FBA Mtb inh; GDH-TPI coupled enzyme counterscreen, fluorescence; inhibition, % at 1 µM; hit rate 81% among 5,600; AID 652141; in the data active = inhibition above about 10%
* marks the source's active call; other numbers are inactive results. Cut-off read from the data, not from the text of the source, unless noted: active = inhibition above about 27%; inactive = the rest.

`O=c1c(Cl)c(NN=Cc2ccc(Br)cc2)cnn1-c1ccccc1` gave SSB-PriA inh -7.
For O=Nc1c(O)ccc2cc(S(=O)(=O)O)ccc12 the results were SSB-PriA inh -14, FBA Mtb inh -4 and GDH-TPI counter-1 6.
For Cn1c(=O)c2cc(NC(=S)NC3CCCCC3)ccc2n1Cc1ccc(F)cc1 the results were FBA Mtb inh 17 and GDH-TPI counter-1 12.
`Cc1c(C)c2ccc(OCC(=O)NCCN3CCOCC3)cc2oc1=O` gave Mtb UGM inh -1, Rv3671c protease -2, SSB-PriA inh -9, Mtb bLac sens 2, FBA Mtb inh 97*, GDH-TPI counter-1 6, Mtb FBA inh conf -6 and GDH-TPI counter-2 -3.
For COc1ccc(-c2cn(-c3ccc(C(C)C)cc3)c(=S)[nH]2)cc1OC the results were SSB-PriA inh 19.
Screening CC1CCCCN1Cc1c(O)ccc2c(=O)c(-c3ccccc3)coc12 (stereo not drawn) returned Mtb UGM inh -1, Rv3671c protease -5, SSB-PriA inh 0, Mtb bLac sens -2, FBA Mtb inh 66*, GDH-TPI counter-1 15, Mtb FBA inh conf 77* and GDH-TPI counter-2 57*.
`CCc1ccccc1N(C(=O)c1snc(C(N)=O)c1N)C(C(=O)NCC1CCCO1)c1ccc(C)o1` (stereo not drawn) gave Mtb UGM inh -1, Rv3671c protease -7, SSB-PriA inh 0, Mtb bLac sens 3, FBA Mtb inh 49*, GDH-TPI counter-1 9, Mtb FBA inh conf 10 and GDH-TPI counter-2 -3.
Screening COc1ccccc1NC(=O)N1CCCC1C(=O)Nc1ccc2c(c1)OCO2 (stereo not drawn) returned Mtb UGM inh -5, Rv3671c protease -3, SSB-PriA inh -12, Mtb bLac sens 6, FBA Mtb inh 28*, GDH-TPI counter-1 10, Mtb FBA inh conf 99* and GDH-TPI counter-2 86*.
For CCCn1c(N)c(N(CCOC)C(=O)COC(=O)c2ccccc2NCCO)c(=O)[nH]c1=O the results were Mtb UGM inh 5, Rv3671c protease -6, SSB-PriA inh -9, Mtb bLac sens -7, FBA Mtb inh 90*, GDH-TPI counter-1 1, Mtb FBA inh conf 122* and GDH-TPI counter-2 103*.
CCCN1CCCc2cc(CCNC(=O)C(=O)Nc3cc(F)ccc3F)ccc21 was read as SSB-PriA inh 35.
For CCOc1cc2c(C#N)c(N3CCNCC3)nc(N)c2c(N)n1 the results were Mtb UGM inh -1, Rv3671c protease 7, SSB-PriA inh 9, Mtb bLac sens -8, FBA Mtb inh 40*, GDH-TPI counter-1 10, Mtb FBA inh conf 151* and GDH-TPI counter-2 125*.
Screening Cc1cc(C)n2nc(SCc3ccc(Cl)cc3Cl)nc2n1 returned SSB-PriA inh -2.
For CCOC(=O)Nc1ccc2c(c1)nc1n2CCN(CCOC)C1 the results were Mtb UGM inh 0, Rv3671c protease 3, SSB-PriA inh 1, Mtb bLac sens 1, FBA Mtb inh 36*, GDH-TPI counter-1 5, Mtb FBA inh conf 75* and GDH-TPI counter-2 73*.
`CCOC(=O)c1cc2c(=O)n3cccc(C)c3nc2n(CC2CCCO2)c1=NC(C)=O` (stereo not drawn) gave Mtb UGM inh -2, Rv3671c protease -2, SSB-PriA inh -1, Mtb bLac sens 2, FBA Mtb inh 79*, GDH-TPI counter-1 6, Mtb FBA inh conf 90* and GDH-TPI counter-2 68*.
`O=[N+]([O-])c1cc(-c2ccc(C=Nn3cnnc3)o2)ccc1Cl` gave SSB-PriA inh -5.
For COc1ccc(/C=C(/NC(=O)c2ccco2)C(=O)Nc2ccc(C(=O)O)cc2)cc1 the results were Mtb UGM inh 0, Rv3671c protease -2, SSB-PriA inh 7, Mtb bLac sens -1, FBA Mtb inh -2 and GDH-TPI counter-1 12.
Screening O=C(Nc1cccnc1)c1cc2c(s1)-c1ccccc1OC2 returned Mtb UGM inh 0, Rv3671c protease -73, SSB-PriA inh -25, Mtb bLac sens 6, FBA Mtb inh 73*, GDH-TPI counter-1 37*, Mtb FBA inh conf 71* and GDH-TPI counter-2 54*.
